A selection: hits, their analogues and other compounds. The true share with any hit is near 27%.
CYP2C19 act: human CYP2C19 activators, primary screen, biochemical, luminescence | Cytochrome P450 2C19 (Homo sapiens), P33261 | recombinant CYP2C19, luciferin-H EGE luminescence; active compounds read high; 0 = fully inhibited enzyme, 1 = untreated enzyme | activation factor at 5 µM | 96,000 tested, under 10 active;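 active means activation factor of at least 2 at 5 µM in the primary screen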
CYP2C19 inhib: blockers of cytochrome P450 2C19 activity – biochemical, luminescence, ADME assay, primary screen; CYP2C19 Supersomes, luciferin-H EGE luminescence, 30 min; inhibition, % at 5 µM; actives 21% (n = 96,000);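 active means CYP2C19 inhibition above a set limit at 5 µM in the primary screen, cut at about 50% in these data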
CYP2C9 inh: blockers of cytochrome P450 2C9 activity – biochemical, luminescence, ADME assay, primary screen; P11712; CYP2C9 Supersomes, luciferin-H conversion; inhibition, % at 5 µM; actives 20% (n = 96,000); AID 777, 2007;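 active means blocking of liver enzyme CYP2C9 beyond about 50% at 5 µM, limit read from the data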
CYP2C9 act: human CYP2C9 activators, primary screen, biochemical, luminescence. Cytochrome P450 2C9 (Homo sapiens), P11712. recombinant CYP2C9, luciferin-H conversion; active compounds read high; factor 1 = untreated enzyme, 0 = blocked. activation factor at 5 µM. actives 1.4% (n = 96,000);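 active means activation factor of 2 or more for CYP2C9 at a 5 µM dose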
Cav32 inh: Cav3.2 calcium influx blockers – cell-based, Fluo-4 calcium fluorescence, FDSS, MLSMR library, primary screen; actives 4% (n = 100,000); Cav3.2-expressing cells; active compounds read low; Voltage-dependent T-type calcium channel subunit alpha-1H (Homo sapiens), O95180; B-score at 10 µM;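 active means single-dose well whose peak fluorescence ratio is a statistical outlier from its plate by either plate-standardised score or position-corrected B-score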
A number is an active result; - = inactive; . = not tested or not shown.

SMILES | CYP2C19 act | CYP2C19 inhib | CYP2C9 inh | CYP2C9 act | Cav32 inh
CC(C)Oc1ccc(C(=O)NC2CCCCC2)cc1 | - | - | - | - | .
CCC(C(=O)NCc1ccc(F)cc1)N(Cc1ccco1)C(=O)c1snc(C(N)=O)c1N (configuration not stated) | - | 58 | 50 | - | -
Cc1cccc(OCCc2nnc(N)s2)c1C | - | - | - | - | -
Cc1ccc2c(c1)N(CC(=O)O)C(=O)CO2 | - | - | - | - | -
Cc1sc(NC(=O)c2ccc(OCC(C)C)cc2)c(C(N)=O)c1-c1ccc(Cl)cc1Cl | - | - | 68 | - | -
CCOC(=O)C1CCCCN1Cc1ccc(F)cc1 (configuration not stated) | - | 66 | - | - | -
CCOC(=O)C1=C(c2cccc(Oc3ccccc3)c2)NC(=S)NC1C (configuration not stated) | - | 100 | 99 | - | -8.3
CCOC(=O)COc1ccc(S(=O)(=O)N2CCN(c3ccccc3F)CC2)cc1 | - | 68 | 81 | - | -
COc1ccc(N(C)S(=O)(=O)c2cccc(C(=O)NCC3CCCO3)c2)cc1 (configuration not stated) | - | - | 63 | - | -
O=C(C1CCCCN1S(=O)(=O)c1ccccc1)N1CCN(Cc2ccccc2)CC1 (configuration not stated) | - | 62 | - | - | -
CCOc1ccccc1N(CC(=O)N1CCOCC1)S(=O)(=O)c1ccc(SC)cc1 | - | - | - | - | -
CCOC(=O)C1C(=O)CC(C)(O)C(C(=O)OCC)C1/C=C/c1ccccc1 (configuration not stated) | - | - | - | - | -
C[C@@H](O)[C@@H]1NC(=O)c2cc([N+](=O)[O-])cc(I)c2NCC[C@@H](C(N)=O)NC(=O)CNC1=O | . | . | . | . | -
N#Cc1nc(COc2ccccc2)oc1N1CCCCCC1 | - | - | - | - | -4
CCCCC1=CC2=CC(=O)C(C)(OC(=O)c3ccco3)C(=O)C2=CO1 (configuration not stated) | . | . | . | . | -
CCOC(=O)N1CCN(CC(=O)Nc2ccc(Oc3ccccc3)cc2)CC1 | - | - | - | - | -
CC(C(=O)NC(=O)NC1CCCCC1)N1CCN(C(c2ccccc2)c2ccccc2)CC1 (configuration not stated) | - | - | 84 | - | .
COc1ccc(NCC(=O)Nc2ccc(C#N)cc2)cc1Cl | - | 69 | 69 | - | -
CCOC(=O)C1CCCN(C(=O)c2cc(-c3ccccc3)on2)C1 (configuration not stated) | - | - | - | 2.5 | -
COC(=O)C1=C(C)NC(=O)NC1C1CC=CCC1 (configuration not stated) | - | - | - | - | -
Cn1c(SCC(=O)Nc2sc3c(c2C#N)CCC3)nnc1C1COc2ccccc2O1 (configuration not stated) | - | - | 67 | - | -
O=C(Nc1cc(N2CCOCC2)ncn1)Nc1cccc2ccccc12 | - | - | - | 2 | -
Cc1sc(NC(=O)CN2CCOCC2)nc1-c1ccc2c(c1)CCN2S(=O)(=O)c1ccccc1 | - | - | - | - | -
Cc1ccc(S(=O)(=O)N2CCCC(C(=O)NCc3cccnc3)C2)cc1Cl (configuration not stated) | - | 86 | - | - | -
Cc1nn(-c2ccccc2)c(C)c1/C=N/N1CCN(c2ccccc2)CC1 | - | - | - | - | -
SMILES | CYP2C19 act | CYP2C19 inhib | CYP2C9 inh | CYP2C9 act | Cav32 inh
Cc1ccc(S(=O)(=O)N(CC(=O)NCCSCc2ccco2)c2cc(C)ccc2C)cc1 | . | . | . | . | -6.7
c1ccc(Cn2nnc(-c3ccccc3)n2)cc1 | . | . | . | . | -
O=C(c1ccc(Cl)cc1)c1cnc(Nc2ccccc2Cl)s1 | - | - | - | - | -
CCN(C(=O)c1ccc(C(C)(C)C)cc1)c1nnc(Cn2nnc3ccccc32)s1 | - | - | 51.8 | - | -8.04
O=C(NCCc1ccc(Cl)cc1)C1CCCN(S(=O)(=O)c2cnc[nH]2)C1 (configuration not stated) | - | 92.1 | 86.0 | - | -
CN(C)c1ccnc(-n2cccc2/C=N/OCc2ccc(F)cc2Cl)c1C#N | - | 98.2 | 95.8 | - | -5.36
Cc1ccc(-n2cc(C(=O)c3ccc4ccccc4c3O)cn2)cc1 | - | - | - | - | -
C[C@@H](O)C1NC(=O)[C@H](CCCCN)NC(=O)c2cc([N+](=O)[O-])cc(I)c2OCC[C@@H](C(N)=O)NC1=O (some centres not stated) | . | . | . | . | -
O=C(CSc1nnc2ccccn12)Nc1ccccc1C(=O)NC1CC1 | - | - | - | - | -
COCc1cc(=O)n2[nH]c(SCc3ccccc3)nc2n1 | - | - | - | - | -
COC(=O)C1=C(C)OC(N)=C(C#N)C1c1cc(OC)c(OCC(N)=O)cc1Cl (configuration not stated) | - | - | - | - | -
Cc1ccc(SCCC(=O)N2CCCC2)cc1 | - | 90.5 | - | - | -
